Our source for the Percent Effect values is ChEMBL document CHEMBL3988442, “University of Dundee, Small-Polar-MMV Screening Library” (2021).

For the test, the target named is T1, Aspartate--tRNA(Asp/Asn) ligase (Mycobacterium tuberculosis (strain ATCC 25618 / H37Rv)) (UniProt P9WFW3).
T1 sequence (whole entry): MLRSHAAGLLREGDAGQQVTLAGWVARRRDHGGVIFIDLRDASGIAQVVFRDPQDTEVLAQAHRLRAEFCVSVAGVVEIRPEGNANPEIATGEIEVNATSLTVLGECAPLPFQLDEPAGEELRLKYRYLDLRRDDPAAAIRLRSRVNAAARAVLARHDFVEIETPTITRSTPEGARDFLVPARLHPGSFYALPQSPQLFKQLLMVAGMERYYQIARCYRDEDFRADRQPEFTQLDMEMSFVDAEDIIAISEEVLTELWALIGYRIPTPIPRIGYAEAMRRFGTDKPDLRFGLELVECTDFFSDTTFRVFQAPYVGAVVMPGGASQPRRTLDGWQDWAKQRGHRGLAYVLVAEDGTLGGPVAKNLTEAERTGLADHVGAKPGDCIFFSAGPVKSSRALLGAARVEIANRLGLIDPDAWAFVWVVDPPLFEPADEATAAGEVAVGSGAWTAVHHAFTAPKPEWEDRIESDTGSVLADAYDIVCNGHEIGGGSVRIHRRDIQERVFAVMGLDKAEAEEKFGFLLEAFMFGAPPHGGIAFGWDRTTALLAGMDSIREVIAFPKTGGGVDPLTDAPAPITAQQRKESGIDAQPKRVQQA
The test is described as follows: Assay for Asp RNA synthetase-1 from Mycobacterium tuberculosis. The test is classed as functional. Also on record: scale not given: in the data most compounds retested in dose-response had high values. As to conditions: 30 µM.
As to `COc1cccc(CNCCc2cc(F)cc3c2OCOC3)c1`, the Percent Effect is -4.9%. With `COCC1c2nnn(CC3CC3)c2CCN1C(=O)c1cccc(F)c1` (stereo not given) the figure was -5.71%.

For `CN(C)S(=O)(=O)N1CCCC1CC(=O)c1cccs1` (stereo not given), the Percent Effect stood at 2.35%.

Turning to `Cc1ccc(CN2Cc3c(C(=O)N(C)C)nn(C)c3C2)s1`, the Percent Effect worked out at 1.3%.

Turning to `O=C1CCCc2nccc(-c3ccccc3)c21`, the Percent Effect was 1.6%. On to `CC(C)N1CCC(N2CCN(C3CCC3)CC2CCO)CC1` (stereo not given), for which the Percent Effect was -3.4%. Turning to `COc1ccccc1C(O)CNC(=O)Nc1ncccc1C` (stereo not given), the Percent Effect is -3.63%. Regarding `Cc1cnn(CCNCc2ccc(F)cc2Cl)c1`, the Percent Effect is 0.495%. For the compound `COCCN1CCN(CCS(=O)(=O)C(F)(F)F)CC1C` (stereo not given), the Percent Effect is -2.33%. On to `CN(C)CC1CN(Cc2csc(C3CCCC3)n2)CCO1` (stereo not given), for which the Percent Effect turned out to be 1.38%. Turning to `CCSc1cc(C(=O)NCCC(=O)Nc2ccccn2)ccn1`, the Percent Effect is -1.96%. For the compound `NC(=O)c1ccc(S(=O)(=O)NC(=O)COc2ccc3c(c2)CCC3)cc1`, the Percent Effect is -2.01%.

On to `CC(C)CN1CCN(Cc2nc3ccccc3[nH]2)[C@H]2CS(=O)(=O)C[C@H]21`, for which the Percent Effect came to 4.05%. Turning to `CN1CC(=O)N(c2ccccc2)CC12CCN(Cc1cccnc1)C2` (stereo not given), the Percent Effect was -5.22%. As for `Cc1ccc2c(c1)C1(CC2)CCN(c2nncs2)CC1`, the Percent Effect is 1.71%. With `CCCn1nc2c(cc1=O)CN(Cc1nc(CCOC)no1)CC2`, the Percent Effect stood at 16.9%. Regarding `O=C(CCCc1ccc(F)cc1)N1C[C@@H](CN2CCOCC2)[C@@H](CO)C1`, the Percent Effect is 5.03%.

For `Cc1nc(CNCC2CN(C)CCO2)cs1` (stereo not given), the Percent Effect was -3.4%. For the compound `COCCN1CCN(Cc2ccc(F)c(C)c2)[C@H]2CS(=O)(=O)C[C@H]21`, the Percent Effect was -3.12%. As to `Cc1ccc([C@@H]2CN(C(=O)c3ccc[nH]3)C[C@H]2NC(=O)C2CC2)cc1`, the Percent Effect is -1.93%.
